Records with an inconclusive call do not appear. Where a call stands in place of a potency, no number is given. Activity calls are given as the source filed them. Calls come from the whole dose curve; as a rule, active = well fitted cell-killing curve with a large enough effect; inconclusive = small, poorly fitted or top-dose-only effect, or effect the other way; inactive = no such curve, though single readings can be large or run the other way.
Assay: Quantitative High-Throughput drug screen in 47 multiple myeloma cell lines against the NCATS MIPE library collection: KMS12PE_JCRB cell viability assay (AID 1918972); note: nearly all actives have a fitted effect of over 30% in size; note: potency is the fitted concentration of half-maximal effect
Conditions: KMS12PE myeloma viability, CellTiter-Glo ATP, 48 h; series mostly up to 45.8 µM
Text: PI: Beverly A. Mock Ph.D.
Laboratory of Cancer Biology and Genetics,
Center for Cancer Research, National Cancer Institute,
National Institute of Health, Bethesda, Maryland
Drug resistance and disease progression are common in multiple myeloma (MM) patients, underscoring the need for new therapeutic combinations. […] We hypothesized that effective combinations would reduce MYC expression and enhance p16 activity. […] These preclinical data identify potentially useful drug combinations for evaluation in drug-resistant MM and reveal potential mechanisms of combined drug sensitivity.
Described herein is the primary MIPE qHTS used to cherrypick compounds. Validated compounds were then further tested for potential synergistic activiy.
[1] Peat TJ, Gaikwad SM, Dubois W, Gyabaah-Kessie N, Zhang S, Gorjifard S, Phyo Z, Andres M, Hughitt VK, Simpson RM, Miller MA, Girvin AT, Taylor A, Williams D, D'Antonio N, Zhang Y, Rajagopalan A, Flietner E, Wilson K, Zhang X, Shinn P, Klumpp-Thomas C, McKnight C, Itkin Z, Chen L, Kazandijian D, Zhang J, Michalowski AM, Simmons JK, Keats J, Thomas CJ, Mock BA. Drug combinations identified by high-throughput screening promote cell cycle transition and upregulate Smad pathways in myeloma. Cancer Lett. 2023 Aug 1;568:216284. doi: 10.1016/j.canlet.2023.216284. Epub 2023 Jun 24. PMID: 37356470; PMCID: PMC10408729.
SEQUENCE No. (e.g., 1, 2, 3, etc.); […] (e.g., Cells, Incubation, Reagent, etc.); VALUE and DESCRIPTION.
1; Cells; 5 uL; white, solid bottom 1536-well Greiner assay plate.
2; Compounds; 23 nL; Kalypsis pin tool (Wako USA) equipped with a 1536-well pin head to transfer to the assay plates.
3; Incubation; 48 hours; 37C incubation.
4; Reagent;5uL; CellTiter Glo (Promega).
5; Detector; 425V; Luminescence; Viewlux PerkinElmer.
NOTES (numbers refer to Sequence numbers above)
1. The cell-based screening methods employed in this study were like those previously published. Briefly, the corresponding myeloma cell lines were screened in 1,536-well plates with 500 cells, 5-uL per well for inhibition of cell viability (assessed by measuring ATP levels with CellTiterGlo).
2. NCATS MIPE 4.0 library of approved and investigational drugs were added using the Kalypsis pin tool. Wells treated with DMSO only for 100% viability and media only wells for 0% viability were used as controls.
3. The assay plates were covered and incubated for 48 hours in a 37C, 5% CO2 incubator with controlled humidity.
4. After 48 hours, CellTilter-GloTM luminescent substrate mix (Promega) reagent was added to the assay plate and plates we incubated for 5 min at room temperature.
5. Signal was measured as median relative luminescence units on a ViewLux (PerkinElmer) multiplate reader.
[1] Heske CM, Davis MI, Baumgart JT, Wilson K, Gormally MV, Chen L, Zhang X, Ceribelli M, Duveau DY, Guha R, Ferrer M, Arnaldez FI, Ji J, Tran HL, Zhang Y, Mendoza A, Helman LJ, Thomas CJ. Matrix Screen Identifies Synergistic Combination of PARP Inhibitors and Nicotinamide Phosphoribosyltransferase (NAMPT) Inhibitors in Ewing Sarcoma. Clin Cancer Res. 2017 Dec 1;23(23):7301-7311. doi: 10.1158/1078-0432.CCR-17-1121. Epub 2017 Sep 12. PMID: 28899971; PMCID: PMC6636827.

Row | Structure (SMILES) | Potency
1 | C[C@]12CCC(=O)C=C1CC[C@@H]1[C@H]3CC[C@](C)(O)[C@@]3(C)CC[C@@H]12 | 15.2 µM (active)
2 | CN1C(=O)CCS(=O)(=O)C1c1ccc(Cl)cc1 (stereo not given) | inactive
3 | O=P1(N(CCCl)CCCl)NCCCO1 (stereo not given) | 8.33 µM (active)
4 | COc1cc(OC)c(OC)cc1C=O | inactive
5 | CN1C(=O)COc2c(C(=O)NC3CN4CCC3CC4)cc(Cl)cc21 (stereo not given) | inactive
6 | O=C(O)CCCc1ccc(N(CCCl)CCCl)cc1 | inactive
7 | CC(NC(C)(C)C)C(=O)c1cccc(Cl)c1 (stereo not given) | inactive
8 | CC(C)C[C@H](CN)CC(=O)O | inactive
9 | CCC1(c2ccc(N)cc2)CCC(=O)NC1=O (stereo not given) | inactive

Assay: Quantitative High-Throughput drug screen in 47 multiple myeloma cell lines against the NCATS MIPE library collection: KMS20_JCRB cell viability assay (AID 1918973); note: nearly all actives have a fitted effect of over 45% in size; note: potency is the fitted concentration of half-maximal effect
Conditions: CellTiter-Glo ATP, 48 h; series mostly up to 45.8 µM
Outline: (§1)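 Relative luminescence from CellTiter-Glo served as the viability signal, referenced to DMSO-treated (100%) and cell-free medium (0%) controls. Treatment lasted 48 hours at 37C with 500 cells per well.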

Row | Structure (SMILES) | Potency
10 | CN1C(=O)CCS(=O)(=O)C1c1ccc(Cl)cc1 (stereo not given) | inactive
11 | C[C@](O)(CS(=O)(=O)c1ccc(F)cc1)C(=O)Nc1ccc(C#N)c(C(F)(F)F)c1 | 0.833 µM (active)
12 | COc1cc(OC)c(OC)cc1C=O | inactive
13 | C[C@]12CC[C@H]3[C@@H](CC[C@@]45O[C@H]4C(O)=C(C#N)C[C@]35C)[C@H]1CC[C@H]2O | inactive
14 | CC(C)c1cccc(C(C)C)c1O | inactive

Assay: Quantitative High-Throughput drug screen in 47 multiple myeloma cell lines against the NCATS MIPE library collection: KMS21BM_JCRB cell viability assay (AID 1918974); note: potency is the fitted concentration of half-maximal effect
Conditions: ATP luminescence, 48 h; series mostly up to 45.8 µM
Outline: as §1

Row | Structure (SMILES) | Potency
15 | C[C@](O)(CS(=O)(=O)c1ccc(F)cc1)C(=O)Nc1ccc(C#N)c(C(F)(F)F)c1 | 6.62 µM (active)
16 | O=P1(N(CCCl)CCCl)NCCCO1 (stereo not given) | 14.8 µM (active)
17 | COc1cc(OC)c(OC)cc1C=O | inactive
18 | C[C@]12CC[C@@H]3c4ccc(OC(=O)N(CCCl)CCCl)cc4CC[C@H]3[C@@H]1CC[C@@H]2OP(=O)(O)O | inactive
19 | O=C(O)CCCc1ccc(N(CCCl)CCCl)cc1 | inactive

Assay: Quantitative High-Throughput drug screen in 47 multiple myeloma cell lines against the NCATS MIPE library collection: KMS26_JCRB cell viability assay (AID 1918975); note: nearly all actives have a fitted effect of over 45% in size; note: potency is the fitted concentration of half-maximal effect
Conditions: KMS26 myeloma cells viability, CellTiter-Glo ATP, 48 h; series mostly up to 45.8 µM
Outline: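 qHTS of the MIPE 4.0 collection: 500 myeloma cells/well, 48 h drug exposure at 37C in 5% CO2, then CellTiter-Glo for 5 min at room temperature before luminescence reading.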

Row | Structure (SMILES) | Potency
20 | CN1C(=O)CCS(=O)(=O)C1c1ccc(Cl)cc1 (stereo not given) | inactive
21 | C[C@](O)(CS(=O)(=O)c1ccc(F)cc1)C(=O)Nc1ccc(C#N)c(C(F)(F)F)c1 | 4.69 µM (active)
22 | COc1cc(OC)c(OC)cc1C=O | inactive
23 | CN1C(=O)COc2c(C(=O)NC3CN4CCC3CC4)cc(Cl)cc21 (stereo not given) | inactive
24 | CC(NC(C)(C)C)C(=O)c1cccc(Cl)c1 (stereo not given) | inactive
25 | CC(C)C[C@H](CN)CC(=O)O | inactive
26 | CCC1(c2ccc(N)cc2)CCC(=O)NC1=O (stereo not given) | inactive

Assay: Quantitative High-Throughput drug screen in 47 multiple myeloma cell lines against the NCATS MIPE library collection: MMM1_PLB cell viability assay (AID 1918976); note: potency is the fitted concentration of half-maximal effect; nearly all actives have a fitted effect of over 35% in size
Conditions: MMM1 myeloma cells viability, CellTiter-Glo, 48 h
Outline: (§2)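 Myeloma cells (500/well) treated with MIPE 4.0 compounds for 48 h at 37 °C, 5% CO2. Viability read as ATP via CellTiter-Glo luminescence after 5 min at RT; DMSO-only wells = 100%, media-only = 0% viability.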

Row | Structure (SMILES) | Potency
27 | O=P1(N(CCCl)CCCl)NCCCO1 (stereo not given) | 2.35 µM (active)
28 | CC(C)C[C@H](CN)CC(=O)O | 11.8 µM (active)
29 | CCC1(c2ccc(N)cc2)CCC(=O)NC1=O (stereo not given) | 0.743 µM (active)

Assay: Quantitative High-Throughput drug screen in 47 multiple myeloma cell lines against the NCATS MIPE library collection: MOLP8_DSMZ cell viability assay (AID 1918977); note: nearly all actives have a fitted effect of over 45% in size
Conditions: MOLP8 myeloma viability, CellTiter-Glo ATP luminescence, 48 h; series mostly up to 45.8 µM
Outline: as §2

Row | Structure (SMILES) | outcome
30 | CN1C(=O)CCS(=O)(=O)C1c1ccc(Cl)cc1 (stereo not given) | inactive
31 | C[C@]12CC[C@@H]3c4ccc(OC(=O)N(CCCl)CCCl)cc4CC[C@H]3[C@@H]1CC[C@@H]2OP(=O)(O)O | inactive
32 | CN1C(=O)COc2c(C(=O)NC3CN4CCC3CC4)cc(Cl)cc21 (stereo not given) | inactive
33 | CC(C)C[C@H](CN)CC(=O)O | inactive
34 | CC(C)c1cccc(C(C)C)c1O | inactive
35 | CCC1(c2ccc(N)cc2)CCC(=O)NC1=O (stereo not given) | inactive

Reference: PubChem BioAssay (NCATS)
